For 14 compounds, growth results are on record in PubChem BioAssay (NCI).

“And” between values parts separate entries of the source, which are not always exact repeats. Identical values can stand only once. About 83,000 compounds went through this panel and 20% of them were active in at least one assay; those are over-represented in the sample as a whole.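 Compound tested at a single concentration for 48 hours in 96-well plates; a percent growth value below 10 was scored as active.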 The source made the active and inactive calls.

Among the test systems are SK-MEL-2 melanoma; EKVX NSCLC; UO-31 renal; TK-10 renal; ACHN renal; CAKI-1 renal; A498 renal; HL-60(TB) leukemia; CCRF-CEM leukemia; SN12C renal.
Common to all, as to assay: NCI-60 one-dose screen, 48 h (100 = growth as untreated, 0 = no growth, -100 = all killed)
Holding throughout (settings): 10 µM unless noted

Take `CCC1(CCSC#N)C(=O)NC(=O)NC1=O`: the growth in the experiment with SK-MEL-2 melanoma is 109% (inactive); in the experiment on EKVX NSCLC, 93.2% (inactive); in the experiment with UO-31 renal, 87% (inactive); with TK-10 renal, 86.5% (inactive); with ACHN renal, 106% (inactive); with CAKI-1 renal, 98.7% (inactive). The values for the growth with A498 renal, in the experiment with HL-60(TB) leukemia and in the experiment on CCRF-CEM leukemia were 90.9% (inactive), 98.3% (inactive) and 103% (inactive), respectively.

`N#CCN(CC#N)[N+](=O)[O-]`: the growth is 105% (inactive) in the experiment on SK-MEL-2 melanoma; 104% (inactive) in the experiment with EKVX NSCLC; 101% (inactive) with UO-31 renal; 110% (inactive) in the experiment on ACHN renal; 95.2% (inactive) with CAKI-1 renal; 95% (inactive) in the experiment on A498 renal. In addition, the growth is 115% (inactive) in the experiment on HL-60(TB) leukemia and 85.2% (inactive) with CCRF-CEM leukemia.

On to `C=C[Se]CC(=O)/C=C/c1ccccc1`, for which the growth in the experiment with SK-MEL-2 melanoma was 99.9% (inactive); in the experiment with EKVX NSCLC, 70.4% (inactive); in the experiment with UO-31 renal, 39.4% (inactive); in the experiment with TK-10 renal it was 103% (inactive); in the experiment with ACHN renal it was 95.5% (inactive); with CAKI-1 renal it was 106% (inactive). Besides, the growth in the experiment on A498 renal was 65.3% (inactive); with HL-60(TB) leukemia, 42.2% (inactive); in the experiment with CCRF-CEM leukemia, 47.4% (inactive).

Consider `CC1=C(C)C(=O)O[C@@H]([C@](C)(O)[C@]2(O)CC[C@@]3(O)[C@@H]4C[C@H]5O[C@]56CC=CC(=O)[C@]6(C)[C@H]4CC[C@]23C)C1`, for which the growth in the experiment with SK-MEL-2 melanoma is -24.6% (active); with SN12C renal it was 3.65% (active); in the experiment with UO-31 renal, -24.3% (active); with TK-10 renal it was -48% (active); with ACHN renal it was -72.4% (active); in the experiment with CAKI-1 renal, -49% (active). Further, the growth was -59.9% (active) in the experiment with A498 renal, -36.9% (active) in the experiment on HL-60(TB) leukemia and -8.66% (active) with CCRF-CEM leukemia.

Regarding `O=C1NC(=O)C(=C/C=C/c2ccccc2)C(=O)N1`, the growth was 74.2% (inactive) in the experiment with SK-MEL-2 melanoma; 84.1% (inactive) in the experiment on EKVX NSCLC; -64.3% (active) in the experiment with UO-31 renal; 14.8% (inactive) in the experiment on TK-10 renal; 2.5% (active) in the experiment with ACHN renal; -12.7% (active) in the experiment with CAKI-1 renal. For the same compound, the growth is 106% (inactive) in the experiment on A498 renal, -5.93% (active) in the experiment with HL-60(TB) leukemia and -7.03% (active) in the experiment on CCRF-CEM leukemia.

Turning to `C[C@H](O)CCC(=O)c1ccoc1`, the growth in the experiment with SK-MEL-2 melanoma was 110% (inactive); in the experiment with EKVX NSCLC, 104% (inactive); in the experiment on UO-31 renal it was 98.9% (inactive); in the experiment on TK-10 renal, 103% (inactive); in the experiment with ACHN renal, 114% (inactive); in the experiment on CAKI-1 renal it was 101% (inactive). Further, the growth in the experiment with A498 renal was 103% (inactive); in the experiment with HL-60(TB) leukemia, 99.4% (inactive); with CCRF-CEM leukemia, 98.1% (inactive).

For the compound `CN1CCC2(CC1)C(C#N)C(=O)NC(=O)C2C#N` (stereo not drawn), the growth in the experiment with SK-MEL-2 melanoma was 113% (inactive); in the experiment on SN12C renal, 105% (inactive); with UO-31 renal, 91.9% (inactive); in the experiment with TK-10 renal it was 125% (inactive); in the experiment on ACHN renal, 110% (inactive); with CAKI-1 renal, 92% (inactive). For the same compound, the growth with A498 renal is 95.8% (inactive); with HL-60(TB) leukemia, 107% (inactive); with CCRF-CEM leukemia it was 104% (inactive).

As to `c1ccc2c(c1)O[As](O[As]1Oc3ccccc3O1)O2`, the growth in the experiment with SK-MEL-2 melanoma was 5.79% (active); in the experiment with SN12C renal it was 40.2% (inactive); with UO-31 renal, 32.2% (inactive); with TK-10 renal, 61.6% (inactive); with ACHN renal it was 59.3% (inactive); in the experiment on CAKI-1 renal, 16.5% (inactive). Further, the growth with A498 renal was 27.5% (inactive); in the experiment on HL-60(TB) leukemia it was -28.3% (active).

Turning to `O=C(Cc1ccccc1)c1ccccc1`, the growth is 110% (inactive) with SK-MEL-2 melanoma; 103% (inactive) in the experiment on EKVX NSCLC; 90.2% (inactive) with UO-31 renal; 95.5% (inactive) in the experiment with TK-10 renal; 107% (inactive) in the experiment with ACHN renal; 101% (inactive) in the experiment on CAKI-1 renal. Moreover, the growth was 63.6% (inactive) in the experiment with A498 renal, 103% (inactive) with HL-60(TB) leukemia and 7.63% (active) with CCRF-CEM leukemia.

Consider `N[C@@H](CCC(=O)CCl)C(=O)O`, for which the growth in the experiment with SK-MEL-2 melanoma was 87.6% [20 µM] (inactive); with EKVX NSCLC it was 101% [20 µM] (inactive); with UO-31 renal it was 91% [20 µM] (inactive); with ACHN renal, 97.9% [20 µM] (inactive); in the experiment with CAKI-1 renal it was 97% [20 µM] (inactive); with A498 renal, 110% [20 µM] (inactive). Besides, the growth with HL-60(TB) leukemia was 101% [20 µM] (inactive); in the experiment with CCRF-CEM leukemia, 97.6% [20 µM] (inactive).

As for `C[C@]12CCc3sc(Nc4ccc(F)cc4F)nc3C1=CC[C@@H]1[C@@H]2CC[C@]2(C)C(=O)CC[C@@H]12`, the growth was 76.4% (inactive) in the experiment with SK-MEL-2 melanoma; 78.4% (inactive) in the experiment with EKVX NSCLC; 42.9% (inactive) in the experiment on UO-31 renal; 50.2% (inactive) in the experiment on TK-10 renal; 37.7% (inactive) with ACHN renal; 38.4% (inactive) in the experiment on CAKI-1 renal. The growth is 77.8% (inactive) in the experiment with A498 renal, 21.4% (inactive) in the experiment with HL-60(TB) leukemia and 10.1% (inactive) in the experiment on CCRF-CEM leukemia.

With `O=[N+]([O-])c1ccc(P(=O)(O)O)cc1`, the growth in the experiment on SK-MEL-2 melanoma was 103% (inactive); in the experiment on SN12C renal, 101% (inactive); in the experiment on UO-31 renal, 81.5% (inactive); in the experiment on TK-10 renal, 101% (inactive); in the experiment with ACHN renal it was 98.8% (inactive); with CAKI-1 renal, 95.7% (inactive). The figures for the growth in the experiment on A498 renal, with HL-60(TB) leukemia and with CCRF-CEM leukemia were 125% (inactive), 105% (inactive) and 97.1% (inactive), respectively.

Consider `C[C@]12CC[C@H]3[C@@H](C[C@@H]4SC(Nc5ccccc5)=N[C@@]45C/C(=N/O)CC[C@]35C)[C@@H]1CCC2=O`, for which the growth was 69% (inactive) in the experiment with SK-MEL-2 melanoma; 84.7% (inactive) in the experiment on SN12C renal; 91.5% (inactive) in the experiment with UO-31 renal; 102% (inactive) in the experiment on TK-10 renal; 60.4% (inactive) with ACHN renal; 59.3% (inactive) in the experiment with CAKI-1 renal. Also, the growth with A498 renal was 96.3% (inactive); in the experiment with HL-60(TB) leukemia it was 70.1% (inactive); in the experiment with CCRF-CEM leukemia, 8.6% (active).

As to `C=C1C(=O)OC2CC3(C)OC3C3OC3C3=CC(OC3=O)C12` (stereo not drawn), the growth was 100% (inactive) with SK-MEL-2 melanoma; 111% (inactive) in the experiment on EKVX NSCLC; 44.3% (inactive) and 44.2% (inactive) in the experiment on UO-31 renal; 16.7% (inactive) and -22.5% (active) in the experiment with TK-10 renal; -5.94% (active) and -29% (active) with ACHN renal; 4.76% (active) and 6.96% (active) in the experiment with CAKI-1 renal. In addition, the growth was 113% (inactive) and 106% (inactive) in the experiment with A498 renal; -17.4% (active) and 3.33% (active) with HL-60(TB) leukemia; -42.4% (active) and -54.4% (active) in the experiment on CCRF-CEM leukemia.
